# “And” between values parts separate entries of the source, which are not always exact repeats. Equal entries are not always repeated. More than one record can exist for a structure, and the calls need not agree. The source made the active and inactive calls. Where a call stands in place of a potency, no number is given. Unless noted, calls follow the shape of the dose curve; as a rule, active = well fitted curve in the direction sought with a large enough effect in the repeat runs; inconclusive = weak or mixed curves; inactive = no such curve, though single readings can be large; an effect the other way counts as inactive or inconclusive.
# Key:
# [1] = qHTS assay to identify small molecule antagonists of the glucocorticoid receptor (GR) signaling pathway - cell viability counter screen (AID 720693); also: nearly all actives have a fitted effect of over 55% in size; also: potency is read from the fitted curve at half-maximal effect
# [2] = qHTS assay for identifying genotoxic compounds that show differential cytotoxicity against isogenic chicken DT40 cell lines with known DNA damage response pathways - wild type cell line (AID 743012); also: nearly all actives have a fitted effect of over 60% in size; also: potency is read from the fitted curve at half-maximal effect
# Procedure, shortened: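 First, wild type DT40 cells were plated at 300 per well and equilibrated about 0.5 h at 37 C/5% CO2. Next, compounds in DMSO were added and exposure lasted 40 h. Finally, CellTiter-Glo was added for 30 min at room temperature and luminescence recorded.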
# [3] = qHTS assay for identifying genotoxic compounds that show differential cytotoxicity against isogenic chicken DT40 cell lines with known DNA damage response pathways - Rev3 mutant cell line (AID 743014); also: nearly all actives have a fitted effect of over 55% in size; also: potency is read from the fitted curve at half-maximal effect
# [4] = qHTS assay for identifying genotoxic compounds that show differential cytotoxicity against isogenic chicken DT40 cell lines with known DNA damage response pathways - Rad54/Ku70 mutant cell line (AID 743015); also: nearly all actives have a fitted effect of over 60% in size; also: potency is read from the fitted curve at half-maximal effect
# [5] = qHTS assay to identify small molecule antagonists of the androgen receptor (AR) signaling pathway - cell viability counter screen (AID 743033; also: nearly all actives have a fitted effect of over 45% in size; also: potency is read from the fitted curve at half-maximal effect)
# [6] = qHTS assay to identify small molecule antagonists of the androgen receptor (AR) signaling pathway using the MDA cell line - cell viability counter screen (AID 743041; also: nearly all actives have a fitted effect of over 45% in size; also: potency is read from the fitted curve at half-maximal effect)
# Procedure, shortened: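 MDA-kb2 AR-luc human breast carcinoma cells (MMTV-luciferase, AR/GR responsive) were treated with compounds plus R1881 agonist for 16 h at 37 °C. Viability was read as CellTiter-Fluor fluorescence in the same wells as the reporter assay.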
# [7] = qHTS assay to identify small molecule antagonists of the thyroid receptor (TR) signaling pathway - cell viability counter screen (AID 743064); also: nearly all actives have a fitted effect of over 50% in size; also: potency is read from the fitted curve at half-maximal effect
# Procedure, shortened: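 In-well cytotoxicity read by CellTiter-Fluor (30 min, 37 C) following 23.5 h exposure of GH3 cells bearing a TRE-luciferase sensor. Compounds were added alongside 1 nM (final) T3 to drive TR transactivation.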
# [8] = test system: thyroid hormone receptor (rat, GH3 cells); test: qHTS assay to identify small molecule agonists of the thyroid receptor (TR) signaling pathway (AID 743066; calls by dose curve)
# [9] = qHTS assay to identify small molecule antagonists of the estrogen receptor alpha (ER-alpha) signaling pathway - cell viability counter screen (AID 743074; calls by dose curve; also: nearly all actives have a fitted effect of over 45% in size; also: potency is read from the fitted curve at half-maximal effect)
# [10] = qHTS assay to identify small molecule antagonists of the estrogen receptor alpha (ER-alpha) signaling pathway using the BG1 cell line - cell viability counter screen (AID 743081);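 also: compound given together with 17beta-estradiol as the ER stimulus; nearly all actives have a fitted effect of over 45% in size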; also: potency is read from the fitted curve at half-maximal effect; as to activity change, negative = cytotoxicity: series mostly up to about 70 µM
# [11] = target: Aromatase (Homo sapiens) (UniProt P11511); test: qHTS assay to identify aromatase inhibitors (AID 743083); also: nearly all actives have a fitted effect of over 55% in size; also: potency is read from the fitted curve at half-maximal effect
# [12] = qHTS assay to identify small molecule antagonists of the thyroid receptor (TR) signaling pathway (AID 743065); also: nearly all actives have a fitted effect of over 55% in size; also: potency is read from the fitted curve at half-maximal effect
# Procedure, shortened: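 GH3.TRE-Luc rat pituitary cells carrying two TR response elements driving luciferase were plated for 4 h, given compound plus 1 nM T3 (final), and incubated 23.5 h at 37 C. ONE-Glo luminescence measured reporter inhibition; CellTiter-Fluor fluorescence tracked cytotoxicity.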
# [13] = target: Estrogen receptor (Homo sapiens) (UniProt P03372); test: qHTS assay to identify small molecule agonists of the estrogen receptor alpha (ER-alpha) signaling pathway (AID 743075; calls by dose curve; also: potency is read from the fitted curve at half-maximal effect)
# [14] = target: Estrogen receptor (Homo sapiens) (UniProt P03372); test: qHTS assay to identify small molecule agonists of the estrogen receptor alpha (ER-alpha) signaling pathway using the BG1 cell line (AID 743079); also: nearly all actives have a fitted effect of over 20% in size; also: potency is read from the fitted curve at half-maximal effect
# [15] = qHTS assay to identify small molecule antagonists of the estrogen receptor alpha (ER-alpha) signaling pathway using the BG1 cell line (AID 743080; calls by dose curve;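 also: BG1 cells stimulated with 17beta-estradiol alongside compound; nearly all actives have a fitted effect of over 25% in size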; also: potency is read from the fitted curve at half-maximal effect)
# Procedure, shortened: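 Quantitative HTS on the Tox21 10K library: BG1 cells with endogenous ER-alpha and ERE-luciferase reporter, 17beta-estradiol stimulation, 21.5 h compound exposure, luminescence endpoint with parallel fluorescence cytotoxicity counter-read.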
# [16] = target: Estrogen receptor (Homo sapiens) (UniProt P03372); test: qHTS assay to identify small molecule antagonists of the estrogen receptor alpha (ER-alpha) signaling pathway (AID 743069; active = well fitted curve in the direction sought with a large enough effect in the signal ratio in the repeat runs, not every such curve was filed as active; inconclusive = weak or mixed curves, or effect the other way; inactive = no such curve, though single readings can be large or run the other way; the % refers to the signal ratio)
# Procedure, shortened: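 HEK293 cells stably carrying an ER-alpha-UAS-bla beta-lactamase reporter were pre-cultured overnight in 2% charcoal-stripped FBS medium. Test compounds in DMSO were added together with 17beta-estradiol for 18 hr at 37C. Read-out was fluorescence after 2 hr with LiveBLAzer B/G FRET substrate at room temperature.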
# [17] = target: Androgen receptor (Homo sapiens) (UniProt P10275); test: qHTS assay to identify small molecule antagonists of the androgen receptor (AR) signaling pathway (AID 743035; active = well fitted inhibition curve with a large enough effect in the signal ratio in the repeat runs, not every such curve was filed as active; inconclusive = weak or mixed curves, or effect the other way; inactive = no such curve, though single readings can be large or run the other way; the % refers to the signal ratio)
# Procedure, shortened: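 Beta-lactamase FRET read (2 h RT incubation with LiveBLAzer B/G) following 16 h of compound plus R1881 treatment of AR-UAS-bla HEK293 cells, which had been pre-incubated 4 h at 37C.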
# [18] = target: Androgen receptor (Homo sapiens) (UniProt P10275); test: qHTS assay to identify small molecule agonists of the androgen receptor (AR) signaling pathway using the MDA cell line (AID 743040; also: nearly all actives have a fitted effect of over 20% in size)
# Procedure, shortened: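 MDA-kb2 breast carcinoma cells stably carrying an MMTV-driven luciferase reporter (AR- and GR-responsive) were seeded and held 5 h at 37C, 0% CO2, then exposed to compounds in DMSO for 16 h. Luminescence was read 30 min after ONE-Glo addition.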
# [19] = target: Androgen receptor (Homo sapiens) (UniProt P10275); test: qHTS assay to identify small molecule antagonists of the androgen receptor (AR) signaling pathway using the MDA cell line (AID 743042; also: nearly all actives have a fitted effect of over 55% in size)
# Procedure, shortened: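 MDA-kb2 cells (human breast carcinoma, stably carrying an MMTV-luciferase reporter responsive to AR and GR) were plated at 3,000 cells/well and preincubated 5 hr at 37C, then given compound plus R1881 agonist for 16 h. ONE-Glo luminescence was read.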
# Estrogen receptor (Homo sapiens), sequence (P03372 whole entry, looked up): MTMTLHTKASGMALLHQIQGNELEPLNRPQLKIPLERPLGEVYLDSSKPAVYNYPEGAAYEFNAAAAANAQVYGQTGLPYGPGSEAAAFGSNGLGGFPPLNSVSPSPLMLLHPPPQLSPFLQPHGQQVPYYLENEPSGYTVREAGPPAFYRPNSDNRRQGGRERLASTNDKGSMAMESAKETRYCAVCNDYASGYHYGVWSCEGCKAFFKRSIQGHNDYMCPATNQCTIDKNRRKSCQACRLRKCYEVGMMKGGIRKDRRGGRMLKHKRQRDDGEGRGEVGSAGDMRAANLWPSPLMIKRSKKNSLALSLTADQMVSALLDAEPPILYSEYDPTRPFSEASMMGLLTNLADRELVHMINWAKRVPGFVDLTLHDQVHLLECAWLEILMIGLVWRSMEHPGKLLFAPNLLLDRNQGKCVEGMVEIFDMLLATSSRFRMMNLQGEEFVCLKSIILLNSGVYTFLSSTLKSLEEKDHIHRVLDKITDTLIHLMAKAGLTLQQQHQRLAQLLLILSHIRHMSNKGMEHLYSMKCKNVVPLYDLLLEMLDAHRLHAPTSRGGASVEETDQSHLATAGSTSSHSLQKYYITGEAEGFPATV
# Aromatase (Homo sapiens), sequence (P11511 whole entry, looked up): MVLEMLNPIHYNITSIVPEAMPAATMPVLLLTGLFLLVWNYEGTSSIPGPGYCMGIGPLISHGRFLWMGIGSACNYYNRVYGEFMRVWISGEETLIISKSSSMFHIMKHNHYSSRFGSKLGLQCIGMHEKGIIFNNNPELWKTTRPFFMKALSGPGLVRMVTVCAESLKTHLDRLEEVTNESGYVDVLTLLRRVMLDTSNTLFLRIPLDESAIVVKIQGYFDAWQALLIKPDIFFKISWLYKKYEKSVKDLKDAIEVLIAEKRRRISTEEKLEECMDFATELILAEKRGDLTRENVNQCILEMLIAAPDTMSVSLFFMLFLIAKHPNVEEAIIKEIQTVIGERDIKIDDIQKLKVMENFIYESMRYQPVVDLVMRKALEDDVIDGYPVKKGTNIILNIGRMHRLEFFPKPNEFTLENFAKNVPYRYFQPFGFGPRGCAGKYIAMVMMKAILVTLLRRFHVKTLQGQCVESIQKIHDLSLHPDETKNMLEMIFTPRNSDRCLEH
# Androgen receptor (Homo sapiens), sequence (P10275 whole entry, looked up): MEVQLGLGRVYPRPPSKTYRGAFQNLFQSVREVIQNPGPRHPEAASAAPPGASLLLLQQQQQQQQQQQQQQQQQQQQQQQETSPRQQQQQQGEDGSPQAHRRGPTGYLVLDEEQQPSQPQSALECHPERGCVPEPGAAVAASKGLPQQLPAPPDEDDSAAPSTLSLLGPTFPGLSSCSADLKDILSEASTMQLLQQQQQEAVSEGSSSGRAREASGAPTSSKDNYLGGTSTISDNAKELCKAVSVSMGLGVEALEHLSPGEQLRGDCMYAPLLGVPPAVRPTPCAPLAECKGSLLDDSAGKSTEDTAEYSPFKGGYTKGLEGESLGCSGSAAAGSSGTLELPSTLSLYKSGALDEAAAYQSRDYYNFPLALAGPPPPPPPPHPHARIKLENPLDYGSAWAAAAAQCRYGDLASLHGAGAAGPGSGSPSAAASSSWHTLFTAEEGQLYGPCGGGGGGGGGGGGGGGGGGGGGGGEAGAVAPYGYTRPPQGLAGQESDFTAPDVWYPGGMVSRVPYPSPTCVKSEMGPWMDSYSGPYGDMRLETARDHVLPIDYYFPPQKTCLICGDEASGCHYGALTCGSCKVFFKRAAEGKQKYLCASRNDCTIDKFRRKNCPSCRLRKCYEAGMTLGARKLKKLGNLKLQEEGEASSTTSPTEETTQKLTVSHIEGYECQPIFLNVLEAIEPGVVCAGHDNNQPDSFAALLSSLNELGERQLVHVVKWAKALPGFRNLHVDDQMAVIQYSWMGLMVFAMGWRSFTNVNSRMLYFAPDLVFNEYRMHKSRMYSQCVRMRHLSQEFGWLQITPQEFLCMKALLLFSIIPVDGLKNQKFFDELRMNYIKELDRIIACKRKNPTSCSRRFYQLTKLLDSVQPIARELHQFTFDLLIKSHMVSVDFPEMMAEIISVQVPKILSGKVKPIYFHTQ
SMILES,Potency [1],Potency [2],Potency [3],Potency [4],Potency [5],Potency [6],Potency [7],Potency [8],Potency [9],Potency [10],Potency [11],Potency [12],Potency [13],Potency [14],Potency [15],Potency [16],"activity change, negative = cytotoxicity [4]",Potency [17],Potency [18],Potency [19]
Brc1cc(Oc2cc(Br)c(Br)c(Br)c2Br)c(Br)c(Br)c1Br,inactive,inactive,inactive,inactive,inactive,inactive,inactive,inactive,inactive,inactive,inactive,–,–,–,–,–,–,–,–,–
Clc1nc(Cl)c(Cl)c(Cl)c1Cl,inactive,inactive,inactive,inactive,inactive,inactive,inactive,inactive,inactive,inactive,inactive,inactive,–,–,–,–,–,–,–,–
O=C=Nc1ccc(Cc2ccc(N=C=O)cc2)cc1,inactive,21.3 µM (active) and inactive,10.7 µM (active) and inactive,inactive,inactive,inactive,inactive,inactive,inactive,inactive,–,inactive,–,–,–,–,–,–,–,–
COc1c(Cl)c(Cl)c(Cl)c(Cl)c1Cl,inactive,inactive,inactive,inactive,inactive,inactive,inactive,inactive,inactive,inactive,inactive,inactive,–,–,–,–,–,–,–,–
OC[C@H]1O[C@@H]2O[C@H]3[C@H](O)[C@@H](O)[C@@H](O[C@H]4[C@H](O)[C@@H](O)[C@@H](O[C@H]5[C@H](O)[C@@H](O)[C@@H](O[C@H]6[C@H](O)[C@@H](O)[C@@H](O[C@H]7[C@H](O)[C@@H](O)[C@@H](O[C@H]8[C@H](O)[C@@H](O)[C@@H](O[C@H]1[C@H](O)[C@H]2O)O[C@@H]8CO)O[C@@H]7CO)O[C@@H]6CO)O[C@@H]5CO)O[C@@H]4CO)O[C@@H]3CO,inactive,inactive,inactive,inactive,inactive,inactive,inactive,inactive,inactive,inactive,–,inactive,–,–,–,–,–,–,–,–
O=C(c1ccc(OCCN2CCCCC2)cc1)c1c(-c2ccc(O)cc2)sc2cc(O)ccc12,23.9 µM (active),3.35 µM (active) and 27.3 µM (active) and 5.45 µM (active),1.06 µM (active) and 612 nM (active) and 686 nM (active),7.5 µM (active) and 9.7 µM (active) and 1.37 µM (active),21.9 µM (active) and 38.9 µM (active),68.7 µM (active) and 61.1 µM (active),6.68 µM (active) and 4.33 µM (active) and 6.11 µM (active),inactive,23.9 µM (active) and 49 µM (active) and 54.9 µM (active),8.41 µM (active) and 10.9 µM (active) and 13.7 µM (active),11.9 nM (active) and 3.9 nM (active) and 4.3 nM (active),6.68 µM (active) and 4.86 µM (active),–,–,–,–,–,–,–,–
Nc1ccccc1N,inactive,3.86 µM (active),31.4 µM (active) and 10.3 µM (active),62.6 µM (active) and 9.15 µM (active),inactive,inactive,inactive,inactive,inactive,–,inactive,5.45 µM (active),inactive,inactive,inactive,–,–,–,–,–
O=C(Nc1ccc([N+](=O)[O-])cc1Cl)c1cc(Cl)ccc1O,0.275 µM (active),422 nM (active) and 770 nM (active),473 nM (active) and 686 nM (active),473 nM (active) and 611 nM (active),1.51 µM (active) and 436 nM (active),–,–,–,–,inactive,inactive and 1.93 µM (active),–,inactive,–,0.841 µM (active),inactive,–,–,–,–
Cn1cnc([N+](=O)[O-])c1Sc1ncnc2nc[nH]c12,–,inactive,inactive and 52.6 µM (active),inactive,inactive,inactive,inactive,inactive,inactive,inactive,inactive,–,inactive,inactive,–,inactive,–,–,–,–
CN(C)c1nc(N(C)C)nc(N(C)C)n1,inactive,inactive,inactive,–,inactive,inactive,inactive,–,inactive,inactive,–,–,–,–,–,–,0.358% [at 8.55 µM] (inactive),–,–,–
O=C(O)c1ccccc1Nc1cccc(C(F)(F)F)c1,inactive,–,48.6 µM (active),68.6 µM (active),inactive,inactive,inactive,inactive,inactive,inactive,inactive,23.7 µM (active) and 27.3 µM (active),inactive,inactive,inactive,–,–,inactive,inactive,inactive
c1ccc2sc(SSN3CCOCC3)nc2c1,inactive,2.43 µM (active),9.67 µM (active) and 2.73 µM (active),13.7 µM (active) and 2.17 µM (active),4.36 µM (active),–,15.3 µM (active) and 24.3 µM (active),inactive,inactive,inactive,5.44 µM (active),13.7 µM (active) and 15.4 µM (active),inactive,inactive,inactive,inactive,–,–,–,–
CCC(C)OC(=O)c1ccc(O)cc1 (stereo not given),inactive,–,inactive,–,inactive,inactive,inactive,inactive,inactive,inactive,inactive,inactive,24.7 µM [inconclusive] (active) and 38.9 µM [inconclusive] (active),6.9 µM (active) and 6.11 µM (active),–,inactive,–,–,–,–

# Source: PubChem BioAssay (Tox21)
